Here are results for 20 compounds from PubChem BioAssay.

Molecules are shown by their SMILES. A number with no mark means an inactive call. For some of these results: Results with a measured potency or affinity are listed apart. Calls of active or inactive are those of the source. Unless noted, no rule for the calls is given here.

The nature of test [1]: antimalarial activity against Dd2 strain (AID 2302;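 active = growth inhibition above 50% at the single 2 µM test dose, taken to imply half-maximal potency below 2 µM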;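 also: 0% = DMSO untreated growth and 100% = chloroquine plus artemisinin killed control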). The conditions noted are these: P. falciparum Dd2 in RBCs, LDH growth readout, 72 h; at 2 µM; stronger effect = higher value.
Test [2] in a line: HepG2 cytotoxicity, primary screen, cytotoxicity control for P. falciparum antimalarial project, cell-based, ATP luminescence (AID 2303;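 active = inhibition above 50%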;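 also: 0% = DMSO wells and 100% = digitonin-killed cells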). The conditions noted are these: HepG2 viability, 24-48 h, at 10 µM, stronger effect = higher value.
Test [3] addresses L-lactate dehydrogenase (Plasmodium falciparum (isolate CDC / Honduras)) (UniProt Q27743). As to the kind of experiment: PfLDH activity inhibition – cell lysate, 3D7 strain, counter-screen for P. falciparum growth inhibition project (AID 2304).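 Also: 0% = vehicle and 100% = reference inhibitor.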 The note with it: P. falciparum 3D7 crude extract, LDH APAD/NBT absorbance; at 2 µM; stronger effect = higher value.
The nature of test [4]: inhibition of 3D7 malaria parasite growth – strain 3D7 (AID 2306).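 Also: 0% = DMSO wells and 100% = chloroquine plus artemisinin control wells.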 The conditions noted are these: P. falciparum 3D7 erythrocytic growth, LDH absorbance, 72 h; at 2 µM; stronger effect = higher value.
In test [5] the target is Calcium-dependent protein kinase 1 (Plasmodium falciparum (isolate 3D7)) (UniProt P62344). The test can be described thus: PfCDPK1 kinase inhibitors, biochemical, TCAMS library (AID 1159585; cut-off not given, nearly all actives have IC50 up to about 0.98 µM;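 also: inhibitors leave more ATP so luminescence rises with inhibition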). The note with it: recombinant PfCDPK1, Kinase-Glo ATP depletion luminescence.
Sequence of Calcium-dependent protein kinase 1 (Plasmodium falciparum (isolate 3D7)) (P62344 whole entry, looked up): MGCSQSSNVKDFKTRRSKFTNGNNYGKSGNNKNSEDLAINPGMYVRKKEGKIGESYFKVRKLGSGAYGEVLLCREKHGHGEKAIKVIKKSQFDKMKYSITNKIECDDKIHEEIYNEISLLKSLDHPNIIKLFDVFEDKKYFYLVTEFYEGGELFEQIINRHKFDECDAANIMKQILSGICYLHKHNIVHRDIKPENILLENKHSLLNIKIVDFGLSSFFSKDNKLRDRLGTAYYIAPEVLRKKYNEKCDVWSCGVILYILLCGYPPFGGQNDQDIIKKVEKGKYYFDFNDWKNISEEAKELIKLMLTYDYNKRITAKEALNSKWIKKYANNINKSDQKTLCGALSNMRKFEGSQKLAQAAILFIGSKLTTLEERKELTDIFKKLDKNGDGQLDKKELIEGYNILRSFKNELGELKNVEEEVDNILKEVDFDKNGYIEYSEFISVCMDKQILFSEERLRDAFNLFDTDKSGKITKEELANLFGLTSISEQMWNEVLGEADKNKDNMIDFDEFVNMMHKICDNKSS
Test [6] addresses Plasmodium falciparum protein kinase 6 (PK6, PF3D7_1337100) (UniProt Q8IDW1). The test can be described thus: PfPK6 kinase inhibitors, biochemical, TCAMS library (AID 1159586). The conditions noted are these: recombinant PfPK6, Kinase-Glo ATP depletion luminescence.
Test [7] deals with Protein kinase 7 (PK7), Plasmodium falciparum 3D7 (PF3D7_0213400) (UniProt Q7YTF7). As to the kind of experiment: inhibition of Plasmodium PK7 catalytic activity – biochemical, TCAMS antimalarial set, Kinase-Glo luminescence (AID 1159587). The note with it: recombinant PfPK7, Kinase-Glo ATP depletion luminescence.
Sequence of Protein kinase 7 (PK7), Plasmodium falciparum 3D7 (PF3D7_0213400) (Q7YTF7 1-343): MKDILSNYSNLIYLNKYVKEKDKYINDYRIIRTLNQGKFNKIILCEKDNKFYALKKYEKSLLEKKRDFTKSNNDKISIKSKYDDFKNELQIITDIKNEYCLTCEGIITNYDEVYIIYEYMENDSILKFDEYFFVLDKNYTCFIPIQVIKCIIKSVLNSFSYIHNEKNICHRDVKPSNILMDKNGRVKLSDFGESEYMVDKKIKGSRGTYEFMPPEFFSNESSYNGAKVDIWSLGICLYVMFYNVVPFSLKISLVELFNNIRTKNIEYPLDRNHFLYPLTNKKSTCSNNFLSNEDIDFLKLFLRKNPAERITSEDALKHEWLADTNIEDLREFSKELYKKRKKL
Test [8] deals with Calcium-dependent protein kinase 4 (Plasmodium falciparum (isolate 3D7)) (UniProt Q8IBS5). As to the kind of experiment: PfCDPK4 kinase inhibitors, biochemical, TCAMS library (AID 1159588; cut-off not given, nearly all actives have IC50 up to about 0.91 µM). The note with it: recombinant PfCDPK4, Kinase-Glo ATP depletion luminescence.
Sequence of Calcium-dependent protein kinase 4 (Plasmodium falciparum (isolate 3D7)) (Q8IBS5 whole entry, looked up): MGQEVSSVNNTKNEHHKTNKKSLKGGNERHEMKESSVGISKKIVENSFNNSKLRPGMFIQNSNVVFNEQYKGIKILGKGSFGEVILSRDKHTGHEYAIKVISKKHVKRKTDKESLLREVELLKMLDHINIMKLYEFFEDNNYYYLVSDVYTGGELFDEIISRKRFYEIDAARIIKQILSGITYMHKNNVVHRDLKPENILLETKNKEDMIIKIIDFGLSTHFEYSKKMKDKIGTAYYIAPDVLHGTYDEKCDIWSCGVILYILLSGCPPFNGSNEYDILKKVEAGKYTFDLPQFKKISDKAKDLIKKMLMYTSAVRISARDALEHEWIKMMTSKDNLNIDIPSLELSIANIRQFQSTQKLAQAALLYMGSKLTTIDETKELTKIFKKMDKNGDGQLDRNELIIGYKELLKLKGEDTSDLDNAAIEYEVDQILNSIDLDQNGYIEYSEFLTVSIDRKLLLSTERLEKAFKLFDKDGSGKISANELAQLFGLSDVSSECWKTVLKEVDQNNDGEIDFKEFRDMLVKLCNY

Sequence of L-lactate dehydrogenase (Plasmodium falciparum (isolate CDC / Honduras)) (Q27743 whole entry, looked up): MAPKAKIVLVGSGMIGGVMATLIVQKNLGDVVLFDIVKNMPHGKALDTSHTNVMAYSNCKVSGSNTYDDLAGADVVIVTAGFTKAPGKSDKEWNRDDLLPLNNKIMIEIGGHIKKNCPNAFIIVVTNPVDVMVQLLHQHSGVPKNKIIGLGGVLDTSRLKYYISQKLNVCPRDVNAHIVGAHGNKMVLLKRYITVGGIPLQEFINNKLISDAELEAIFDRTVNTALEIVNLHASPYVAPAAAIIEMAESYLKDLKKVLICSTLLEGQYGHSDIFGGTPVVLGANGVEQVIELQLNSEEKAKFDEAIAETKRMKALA
Sequence of Plasmodium falciparum protein kinase 6 (PK6, PF3D7_1337100) (Q8IDW1 1-305): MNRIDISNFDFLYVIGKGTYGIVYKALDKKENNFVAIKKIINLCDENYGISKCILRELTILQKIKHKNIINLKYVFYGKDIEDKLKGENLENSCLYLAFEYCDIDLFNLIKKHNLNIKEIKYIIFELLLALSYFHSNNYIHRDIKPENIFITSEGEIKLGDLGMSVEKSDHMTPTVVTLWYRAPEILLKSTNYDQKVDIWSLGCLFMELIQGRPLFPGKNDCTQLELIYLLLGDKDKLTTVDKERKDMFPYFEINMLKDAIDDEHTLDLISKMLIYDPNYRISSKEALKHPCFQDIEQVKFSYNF

`CC1CCC(C(C)C)C(OC(=O)CSc2nnc3c(n2)[nH]c2ccccc23)C1` (stereo not given): the figures for the growth inhibition in test [1] and in test [4] were 74% (active) and 88% (active), respectively. The inhibition in test [2] is -5%; in test [3] it was -2%. Further, the outcome in test [5], in test [6], in test [7] and in test [8] was inactive.
As for `CCCCCCNC(=O)C1Cc2c([nH]c3ccc(Br)cc23)C2(CCN(Cc3ccccc3)CC2)N1` (stereo not given), the growth inhibition is 75% (active) in test [1] and 100% (active) in test [4]. The inhibition in test [2] is 100% (active); in test [3] it was 6%. For the same compound, the outcome in test [5], in test [6], in test [7] and in test [8] was inactive.
For the compound `COc1c(OC)c(OC)c2ccccc2c1CNCCCCCCNCc1c(OC)c(OC)c(OC)c2ccccc12`, the growth inhibition was 71% (active) in test [1] and 100% (active) in test [4]. For the same compound, the results for the inhibition in test [2] and in test [3] were 99% (active) and 3%, respectively. The result in test [5], in test [6], in test [7] and in test [8] was inactive.
`Cc1noc(C)c1C(=O)N1CCc2cc3nccc(N4CCN5CCC[C@H]5C4)c3cc21`: the results for the growth inhibition in test [1] and in test [4] were 9% and 93% (active), respectively. In addition, the inhibition in test [2] was 7%; in test [3], -5%. Also, the result in test [5], in test [6], in test [7] and in test [8] was inactive.
As to `O=C(COc1ccccc1)NC1CCN(c2ccnc3cc(Cl)ccc23)C1` (stereo not given), the growth inhibition in test [1] is 35%; in test [4], 101% (active). Further, the inhibition in test [2] was 22%; in test [3], -5%. The result in test [5], in test [6], in test [7] and in test [8] was inactive.
With `CCc1cc(Br)c(CNCCCNc2cc(=O)c3ccccc3[nH]2)s1`, the growth inhibition was 45% in test [1] and 90% (active) in test [4]. Moreover, the inhibition was 6% in test [2] and -10% in test [3]. Besides, the result in test [5], in test [6], in test [7] and in test [8] was inactive.
For `COc1ccc2c(c1)nc(CN=C(N)N)n2Cc1ccc(Cl)cc1`, the growth inhibition in test [1] is 99% (active); in test [4], 102% (active). The inhibition in test [2] is 12%; in test [3], 4%. Moreover, the outcome in test [5], in test [6], in test [7] and in test [8] was inactive.
Take `CCCOc1cccc(C(=O)N[C@@H](Cc2ccccc2)[C@H](O)CNCc2ccccc2OC)c1`: the values for the growth inhibition in test [1] and in test [4] were 61% (active) and 95% (active), respectively. In addition, the figures for the inhibition in test [2] and in test [3] were 11% and 0%, respectively. Moreover, the result in test [5], in test [6], in test [7] and in test [8] was inactive.
Consider `Cc1cccc2[nH]c(-c3ccc(-c4ccc(C(=O)NCCc5cn(C)cn5)cc4)s3)nc12`, for which the growth inhibition is 8% in test [1] and 88% (active) in test [4]. For the same compound, the inhibition is -6% in test [2] and -2% in test [3]. Moreover, the outcome in test [5], in test [6], in test [7] and in test [8] was inactive.
On to `CCN(CC)CCNc1c2ccc(Cl)cc2nc2ccc(OC)nc12`, for which the growth inhibition in test [1] is 99% (active); in test [4], 100% (active). Further, the inhibition in test [2] is 20%; in test [3], 2%. The result in test [5], in test [6], in test [7] and in test [8] was inactive.
For `CC(C)CCCC(C)(C)NC[C@@H](O)[C@H](Cc1ccccc1)NC(=O)c1cccc(OCC2CC2)c1`, the growth inhibition was 91% (active) in test [1] and 96% (active) in test [4]. Besides, the figures for the inhibition in test [2] and in test [3] were 99% (active) and 3%, respectively. The outcome in test [5], in test [6], in test [7] and in test [8] was inactive.
As to `CCCNC(=O)C1Cc2cc(OC)c(OC)cc2C2(N1)C(=O)N(Cc1cccc(OC)c1)c1ccccc12` (stereo not given), the growth inhibition is 63% (active) in test [1] and 91% (active) in test [4]. For the same compound, the inhibition is 11% in test [2] and 3% in test [3]. The result in test [5], in test [6], in test [7] and in test [8] was inactive.
Turning to `CCOC(=O)c1cnc2c(OC)cc(OC)c(Cl)c2c1Nc1ccccc1`, the growth inhibition is 100% (active) in test [1] and 99% (active) in test [4]. The results for the inhibition in test [2] and in test [3] were 13% and -3%, respectively. Moreover, the result in test [5], in test [6], in test [7] and in test [8] was inactive.
As for `Nc1nc(N)c2c(ccc3c2ccn3Cc2ccc(Cl)cc2)n1`, the values for the growth inhibition in test [1] and in test [4] were 99% (active) and 100% (active), respectively. Also, the inhibition in test [2] was 100% (active); in test [3], 0%. The result in test [5], in test [6], in test [7] and in test [8] was inactive.
In the case of `CC(C)(C)OC(=O)NCCc1cccc(-c2c[nH]c3ncc(-c4cccc(NS(C)(=O)=O)c4)cc23)c1`, the growth inhibition in test [1] is 71% (active); in test [4], 97% (active). Besides, the inhibition in test [2] is 16%; in test [3], -3%. For the same compound, the outcome in test [5], in test [6], in test [7] and in test [8] was inactive.
Regarding `c1ccc(-c2cc3cccc(-c4nc5ccncc5[nH]4)c3o2)cc1`, the growth inhibition is 95% (active) in test [1] and 100% (active) in test [4]. The inhibition in test [2] was 37%; in test [3] it was -6%. Further, the result in test [5], in test [6], in test [7] and in test [8] was inactive.
In the case of `FC(F)(F)c1cccc2c(NN=Cc3ccccc3)ccnc12`, the growth inhibition in test [1] is 90% (active); in test [4] it was 101% (active). The figures for the inhibition in test [2] and in test [3] were 10% and -4%, respectively. For the same compound, the result in test [5], in test [6], in test [7] and in test [8] was inactive.
For `COc1ccc2nc(C)cc(NN=Cc3cccc(F)c3)c2c1`, the growth inhibition in test [1] and in test [4] was 100% (active) throughout. Further, the inhibition in test [2] is 2%; in test [3], 1%. Besides, the outcome in test [5], in test [6], in test [7] and in test [8] was inactive.
`CCCCOc1ccc(C(=O)C(CCC(CNC(C)(C)C)C(=O)c2ccc(OCCCC)cc2)CNC(C)(C)C)cc1` (stereo not given): the growth inhibition in test [1] was 92% (active); in test [4] it was 94% (active). Further, the inhibition in test [2] was 100% (active); in test [3] it was 1%. Also, the outcome in test [5], in test [6], in test [7] and in test [8] was inactive.
As for `O=C(/C=C/c1ccc(Cl)c(Cl)c1)NCCCCCN1CCCN(C(=O)Nc2ccc(Cl)c(C(F)(F)F)c2)CC1`, the values for the growth inhibition in test [1] and in test [4] were 16% and 102% (active), respectively. Also, the inhibition was 35% in test [2] and 4% in test [3]. In addition, the result in test [5], in test [6], in test [7] and in test [8] was inactive.
